Reference: the supplement of paper PMC12282887
± gives the standard deviation of the averaged measurements.

System: E. coli BW25113 marRABp lux reporter
Assay: promoter activity interaction Z-score (Lux/OD deviation from empty-vector control); higher = stronger promoter induction by the compound
Method: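 E. coli BW25113 (wild type or ΔmarA/ΔsoxS/Δrob) carrying pTU175 luxCDABE promoter reporters was grown in LB in 384-well plates at 37°C with each of 94 compounds at 4 two-fold concentrations, in biological duplicates. Luminescence and OD600 were read every 30 min for 12 h and integrated as AUC over 8 h (0-8 h WT, 1-9 h mutants). Lux AUC was divided by OD AUC; the interaction score is the residual of a Huber robust fit of each promoter against the empty-vector control, then Z-transformed per promoter.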

Row | Compound | promoter activity interaction Z-score (9.8 µg/ml, genetic background: wild type) | promoter activity interaction Z-score (9.8 µg/ml, genetic background: ΔmarA) | promoter activity interaction Z-score (9.8 µg/ml, genetic background: Δrob) | promoter activity interaction Z-score (9.8 µg/ml, genetic background: ΔsoxS) | promoter activity interaction Z-score (19.5 µg/ml, genetic background: wild type) | promoter activity interaction Z-score (19.5 µg/ml, genetic background: ΔmarA) | promoter activity interaction Z-score (19.5 µg/ml, genetic background: Δrob) | promoter activity interaction Z-score (19.5 µg/ml, genetic background: ΔsoxS) | promoter activity interaction Z-score (39 µg/ml, genetic background: wild type) | promoter activity interaction Z-score (39 µg/ml, genetic background: ΔmarA) | promoter activity interaction Z-score (39 µg/ml, genetic background: Δrob) | promoter activity interaction Z-score (39 µg/ml, genetic background: ΔsoxS) | promoter activity interaction Z-score (19 µg/ml, genetic background: wild type) | promoter activity interaction Z-score (19 µg/ml, genetic background: ΔmarA) | promoter activity interaction Z-score (19 µg/ml, genetic background: Δrob) | promoter activity interaction Z-score (19 µg/ml, genetic background: ΔsoxS) | promoter activity interaction Z-score (38 µg/ml, genetic background: wild type) | promoter activity interaction Z-score (38 µg/ml, genetic background: ΔmarA) | promoter activity interaction Z-score (38 µg/ml, genetic background: Δrob) | promoter activity interaction Z-score (38 µg/ml, genetic background: ΔsoxS) | promoter activity interaction Z-score (76.1 µg/ml, genetic background: wild type) | promoter activity interaction Z-score (76.1 µg/ml, genetic background: ΔmarA) | promoter activity interaction Z-score (76.1 µg/ml, genetic background: Δrob) | promoter activity interaction Z-score (76.1 µg/ml, genetic background: ΔsoxS) | promoter activity interaction Z-score (152.1 µg/ml, genetic background: wild type) | promoter activity interaction Z-score (152.1 µg/ml, genetic background: ΔmarA) | promoter activity interaction Z-score (152.1 µg/ml, genetic background: Δrob) | promoter activity interaction Z-score (152.1 µg/ml, genetic background: ΔsoxS)
1 | c1ccc(-c2ccccn2)nc1 [2-2-Bipyridyl] | 0.799 ± 0.78 | 0.4 ± 0.48 | -0.042 ± 0.093 | -0.2756 ± 0.0019 | 0.288 ± 0.12 | 0.637 ± 0.14 | -0.32 ± 0.14 | -0.0307 ± 0.0061 | 2.32 ± 0.13 | 2.22 ± 0.2 | 1.59 ± 0.24 | 1.67 ± 0.33 |  |  |  |  |  |  |  |  |  |  |  |  |  |  |  | 
2 | COc1cc(C=O)ccc1O [Vanillin] |  |  |  |  |  |  |  |  |  |  |  |  | -0.156 ± 0.018 | -0.451 ± 0.34 | 0.0366 ± 0.23 | -0.21 ± 0.21 | 0.304 ± 0.065 | 0.0122 ± 0.2 | 0.119 ± 0.4 | -0.0492 ± 0.056 | 0.913 ± 0.07 | 0.599 ± 0.31 | 0.595 ± 0.066 | 0.224 ± 0.12 | 1.28 ± 0.41 | 1.702 ± 0.0098 | 1.077 ± 0.0082 | 0.812 ± 0.084
